Shown are actives, neighbours in structure and some others; about 3.5% of the full set was active somewhere.
MBD2 inh – inhibitors of MBD2 binding to methylated DNA, primary screen, biochemical, TR-FRET, DNA-binding domain, human; hit rate 0.31% among 370,000; AID 686964, 2013; Methyl-CpG-binding domain protein 2 (Homo sapiens), Q9UBB5; MBD2 binding to methylated oligonucleotide; inhibition, % at 4.4 µM; in the data active = inhibition above about 13%
UHRF1 MBD2 ctr – UHRF1 methylated DNA binding inhibitors, primary screen, counter-screen for MBD2 inhibitor project, biochemical, TR-FRET, human UHRF1, single concentration; E3 ubiquitin-protein ligase UHRF1 (Homo sapiens), Q96T88; UHRF1 binding to methylated oligo; inhibition, % at 4.4 µM; hit rate 0.75% among 370,000; in the data active = inhibition above about 21%;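 also: UHRF1 SRA domain binding a hemimethylated CpG hairpin DNA probe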
PG9 Ab binder – binders of HIV-1 gp120 antibody PG9, primary screen, biochemical, TR-FRET | TR-FRET gp120-PG9 antibody binding | inhibition, % at 6.7 µM | hit rate 0.43% among 360,000 | AID 624416, 2012; in the data active = inhibition above about 8.5%
DNMT1 inh – human DNMT1 methyltransferase inhibitors, primary screen, biochemical, molecular beacon, fluorescence, HinP1I cleavage, uHTS; DNA (cytosine-5)-methyltransferase 1 (Homo sapiens), P26358; AID 588458, 2011; inhibition (reported as % activation of signal), % at 10 µM; hit rate 0.83% among 360,000; in the data active = inhibition above about 50%
Target sequence (P26358 504-1616 limits assumed): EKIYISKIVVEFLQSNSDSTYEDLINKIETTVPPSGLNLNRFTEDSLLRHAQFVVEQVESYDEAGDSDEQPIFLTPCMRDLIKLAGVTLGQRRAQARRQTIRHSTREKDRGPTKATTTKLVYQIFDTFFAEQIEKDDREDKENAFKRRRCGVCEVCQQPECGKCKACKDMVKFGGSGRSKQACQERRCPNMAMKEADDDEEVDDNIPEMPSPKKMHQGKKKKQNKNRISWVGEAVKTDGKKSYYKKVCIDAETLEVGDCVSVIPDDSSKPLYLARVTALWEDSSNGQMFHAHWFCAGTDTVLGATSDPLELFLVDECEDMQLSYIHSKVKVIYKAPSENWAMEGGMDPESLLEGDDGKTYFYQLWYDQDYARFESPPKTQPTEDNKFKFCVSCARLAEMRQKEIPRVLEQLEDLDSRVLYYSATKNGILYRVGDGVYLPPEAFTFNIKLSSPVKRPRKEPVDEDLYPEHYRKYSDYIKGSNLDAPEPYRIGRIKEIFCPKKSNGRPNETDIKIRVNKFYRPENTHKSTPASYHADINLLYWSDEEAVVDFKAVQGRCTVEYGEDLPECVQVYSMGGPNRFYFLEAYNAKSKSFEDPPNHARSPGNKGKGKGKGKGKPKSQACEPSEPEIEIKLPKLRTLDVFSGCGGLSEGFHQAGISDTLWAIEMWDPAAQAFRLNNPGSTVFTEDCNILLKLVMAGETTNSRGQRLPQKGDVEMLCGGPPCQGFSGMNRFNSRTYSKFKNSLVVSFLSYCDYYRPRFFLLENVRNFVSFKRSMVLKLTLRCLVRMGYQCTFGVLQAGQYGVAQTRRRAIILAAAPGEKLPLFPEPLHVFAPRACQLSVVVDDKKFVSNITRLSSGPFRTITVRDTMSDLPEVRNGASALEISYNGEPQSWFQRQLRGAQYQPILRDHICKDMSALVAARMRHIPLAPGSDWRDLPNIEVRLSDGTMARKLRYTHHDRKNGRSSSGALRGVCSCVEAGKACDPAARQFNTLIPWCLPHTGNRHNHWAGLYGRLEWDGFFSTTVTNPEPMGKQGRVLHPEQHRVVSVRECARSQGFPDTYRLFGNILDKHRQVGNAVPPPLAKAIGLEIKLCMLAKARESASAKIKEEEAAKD
rCAG RNA binder – binders of r(CAG) RNA repeats, primary screen, biochemical, fluorescence; r(CAG) RNA repeat, TO-PRO-1 dye displacement fluorescence; inhibition, % at 3 µM; hit rate 1.3% among 370,000; AID 651821, 2012;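 active = inhibition above the plate cutoff, the mean of all test compounds on that plate plus 3 SD, cut at about 35% in these data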;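 also: higher means more dye released from RNA so lower well fluorescence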
LEDGF integ inh – blockers of LEDGF/p75-dependent integrase strand transfer – biochemical, TR-FRET, high throughput, primary screen | hit rate 0.64% among 370,000 | inhibition, % at 3.7 µM | TR-FRET IN-LEDGF/p75 DNA integration, Eu/Cy5 | HIV-1 integrase (with human LEDGF/p75);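 active = inhibition above the screen-wide mean plus 3 SD, cut at about 13% in these data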;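 also: signal is the Cy5 over europium emission ratio at 671 and 618 nm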
PG9 binder conf – binders of anti-gp120 antibody PG9, confirmation, biochemical, TR-FRET; shares compounds with PG9 Ab binder; TR-FRET PG9 antibody binding; inhibition, % at 6.7 µM; hit rate 90% among 1,500; AID 651571, 2012; in the data active = inhibition above about 9%
PGV04 counter – binders of control antibody PGV04, counter-screen for PG9 antibody binder project, biochemical, TR-FRET, distinct HIV envelope site; shares compounds with PG9 Ab binder; TR-FRET PGV04 antibody-gp120 binding; inhibition, % at 6.7 µM; hit rate 95% among 1,500; AID 651604, 2012; in the data active = inhibition above about 9.5%
PG9 bind DR – small-molecule binders of antibody PG9, dose response, biochemical, TR-FRET, HIV-1 gp120 antibody; shares compounds with PG9 Ab binder; TR-FRET PG9 antibody-gp120 binding inhibition; IC50, µM; 95 tested, under 10 active; AID 651848, 2012; in the data active = IC50 below about 10 µM
PGV04 DR counter – binders of control antibody PGV04, dose response, counter-screen for PG9 antibody binder project, biochemical, TR-FRET, distinct HIV envelope site; shares compounds with PG9 Ab binder; TR-FRET binding to control antibody PGV04; IC50, µM; hit rate 20% among 95
PG126 DR counter – binders of control antibody PG126, dose response, counter-screen for PG9 antibody binder project, biochemical, TR-FRET, distinct HIV envelope site. IC50, µM. hit rate 20% among 95. TR-FRET binding to antibody PG126, counterscreen. shares compounds with PG9 Ab binder
Large screens that a line does not name were inactive (follow-up assays come after a bar, where shown). Rule as the data show it, unless noted: active = IC50 below about 9 µM; inactive = the rest.

COc1ccc2c(C)cc(SCC(=O)NC3CCCC3)nc2c1	PG9 Ab binder 11.2 | PG9 binder conf 15.2 | PGV04 counter 29.2
CCCCOc1ccc(C(=O)OCC(=O)NC2CCCC2)cc1	none
CC(C)=C1C(=O)NN(c2cccc(Cl)c2)C1=O	none
C=CCN(c1ccccc1)S(=O)(=O)c1cccc(C(=O)NC2CCC(O)CC2)c1 (stereo unspecified)	none
COc1ccc(C(=O)Nc2ccc(NC(=O)c3cc(OC)c(OC)c(OC)c3)cn2)cc1	PG9 Ab binder 20 | PG9 binder conf 15 | PGV04 counter 20
CC(=O)Nc1ccc(NC(=O)COc2ccc(-c3ccc(C#N)cc3)cc2)cc1	PG9 Ab binder 9.0 | PG9 binder conf 12 | PGV04 counter 18
CCn1c(=S)[nH]c2nc3c(cc2c1=O)CCCC3	PG9 Ab binder 21.6 | PG9 binder conf 10.1 | PGV04 counter 9.9 | PG9 bind DR inactive | PGV04 DR counter inactive | PG126 DR counter inactive
COc1ccc(NC(=O)CNC(=O)c2ccco2)cc1S(=O)(=O)Nc1cc(C)ccc1Br	none
COc1ccc2c(C)cc(SCC(=O)Nc3ncc(Cl)cc3Cl)nc2c1	PG9 Ab binder 14 | PG9 binder conf 37 | PGV04 counter 53
COc1ccc(OC)c2c1sc(=NC(=O)c1cccc(N3C(=O)CCC3=O)c1)n2C	PG9 Ab binder 52 | PG9 binder conf 65 | PGV04 counter 82
COc1ccc(C(=O)CSc2nnc(-c3cc(C)on3)o2)cc1	PG9 Ab binder 19 | PG9 binder conf 23 | PGV04 counter 49
Cc1ccc(CNC(=O)c2cc3c(s2)CN(Cc2ccccc2)C3)cc1	PG9 Ab binder 18 | PG9 binder conf 20 | PGV04 counter 21
COc1ccc(OC)c(Nc2nc(-c3ccccc3O)nc3ccccc23)c1	PG9 Ab binder 50 | PG9 binder conf 51 | PGV04 counter 75
C[C@H](O)[C@@H]1CN2CCc3c([nH]c4c(-c5ccc6c(c5)OCO6)cccc34)[C@@H]2C[C@@H]1N(C)C(=O)c1ccccc1F	none (no result: PG9 Ab binder, DNMT1 inh)
NC(=O)c1ccc(NC(=O)COC(=O)CNC(=O)c2sc3ccccc3c2Cl)cc1	none
C#CCn1c(=NC(=O)c2ccco2)sc2cccc(Cl)c21	PG9 Ab binder 16 | PG9 binder conf 16 | PGV04 counter 45
CCOC(=O)N/N=C\c1ccc(OC/C=C/c2ccccc2)cc1	none
CC(Sc1ccc2ccccc2n1)C(=O)O (stereo unspecified)	PG9 Ab binder 50 | PG9 binder conf 53 | PGV04 counter 59
CCCc1nnc(NC(=S)Nc2ccccc2)s1	PG9 Ab binder 11 | PG9 binder conf 10 | PGV04 counter 13
O=C(CCS(=O)(=O)c1ccccc1)Nc1ccc(-c2nc3ccccc3s2)c(O)c1	PG9 Ab binder 26.2 | PG9 binder conf 22.3 | PGV04 counter 50.8
O=C1COc2ccc(C(=O)COC(=O)c3ncc(Cl)c(Cl)c3Cl)cc2N1	PG9 Ab binder 11 | PG9 binder conf 17 | PGV04 counter 27
Cc1ccc(NC(=O)CCCCCC2NC(=O)NC2C)cc1 (stereo unspecified)	none (no result: MBD2 inh, UHRF1 MBD2 ctr, PG9 Ab binder, rCAG RNA binder, LEDGF integ inh)
CC1=C(C(=O)N2CCOCC2)CC(CC(=O)NC2CC2)C(=O)N1Cc1ccccc1 (stereo unspecified)	none
CCOc1ccc(Nc2nc3ccccc3c(=O)s2)cc1	PG9 Ab binder 17 | PG9 binder conf 18 | PGV04 counter 20
CCN=c1scc(-c2ccco2)n1/N=C/c1ccc(O)cc1	none
Cc1nc(SCC(=O)NCCc2ccccc2)c2oc3ccccc3c2n1	PG9 Ab binder 26 | PG9 binder conf 88 | PGV04 counter 74 | PG9 bind DR 3.4 | PGV04 DR counter 2.4 | PG126 DR counter 2.3
CCOc1cc(OCC)cc(C(=O)N2CCC[C@@H]2C(=O)N2CCC[C@@H]2C(=O)NCc2cccc(OC)c2)c1	none (no result: DNMT1 inh)
O=C(Nc1ccccc1)c1ccc(-c2ccc(F)cc2)s1	PG9 Ab binder 19 | PG9 binder conf 20 | PGV04 counter 28
CCOC(=O)Cn1c(=NC(=O)c2sc3ccccc3c2Cl)sc2cc(S(N)(=O)=O)ccc21	PG9 Ab binder 9.9 | PG9 binder conf 12 | PGV04 counter 28
CC(=O)C(=Cc1ccccc1)c1ccccc1	none (no result: DNMT1 inh)
COc1ccccc1-c1csc(C(O)c2cccc(Cl)c2)n1 (stereo unspecified)	none
CCOc1cccc2cc(C(=O)NCc3ccc(OC)cc3)c(=N)oc12	PG9 Ab binder 13.4 | PG9 binder conf inactive | PGV04 counter inactive
N#Cc1cccc(NC(=O)CSc2nnc(-c3n[nH]c4ccccc34)o2)c1	PG9 Ab binder 9.4 | PG9 binder conf inactive | PGV04 counter 10.3
COC(=O)c1c(N2C(=O)Nc3ccccc3N2O)sc(C)c1C	none
O=C(NC1=NCCS1)c1sc2cc(F)ccc2c1Cl	none
CCCn1c(=O)c(C(=O)NCC2CCCO2)c(O)c2ccccc21 (stereo unspecified)	PG9 Ab binder 8.6 | PG9 binder conf 12 | PGV04 counter 16
COC(=O)c1ccc(CSc2ncnc3c2oc2ccccc23)o1	PG9 Ab binder 15 | PG9 binder conf 43 | PGV04 counter 80
CCOC(=O)N1CCN(C(C(=O)NC2CCCC2)C(C)C)CC1 (stereo unspecified)	none (no result: DNMT1 inh)
